According to PubChem BioAssay AID1159580 (chemical genetic matrix, 2015):
In all, about 5,500 compounds went through this assay and about 2,000 (36%) were called active. Another 18% or so got no clear call; they are omitted. Rule as the data show it: active = normalized growth mostly below about 0.91 (no sharp cut-off); inconclusive = no clear call, values can overlap the other calls; inactive = mostly above about 0.92. The list shows a part of the results.

Assay: chemical genetic growth profiling, strain panel (AID 1159580);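 also: tested at 20 µM; growth read once vehicle control cultures reached saturation at 30 °C; 1 = growth at the plate median or of vehicle wells; lower values mean less growth of the strain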
Conditions: growth OD
[1] = S. cerevisiae deletion strains, locus YAL040C, strain CLN3, active compounds read low
[2] = S. cerevisiae deletion strains, locus YCL061C, strain MRC1 (second series), active compounds read low
[3] = S. cerevisiae deletion strains, locus YDR363W, strain ESC2, active compounds read low
[4] = S. cerevisiae deletion strains, locus YER002W, strain NOP16, active compounds read low
[5] = S. cerevisiae deletion strains, locus YJR075W, strain HOC1, active compounds read low
[6] = S. cerevisiae deletion strains, locus YMR263W, strain SAP30, active compounds read low
[7] = S. cerevisiae deletion strains, locus YMR307W, strain GAS1, active compounds read low
[8] = S. cerevisiae deletion strains, locus YNL153C, strain GIM3, active compounds read low
[9] = S. cerevisiae deletion strains, locus YNL175C, strain NOP13, active compounds read low
[10] = S. cerevisiae deletion strains, locus YNL197C, strain WHI3, active compounds read low
[11] = S. cerevisiae deletion strains, locus YNL224C, strain SQS1, active compounds read low
[12] = S. cerevisiae deletion strains, locus YNL322C, strain KRE1, active compounds read low
[13] = S. cerevisiae deletion strains, locus YOR083W, strain WHI5 (second series), active compounds read low
[14] = S. cerevisiae deletion strains, locus YPL241C, strain CIN2, active compounds read low
[15] = S. cerevisiae deletion strains, locus YAL013W, strain DEP1, active compounds read low
[16] = S. cerevisiae deletion strains, locus YBR229C, strain ROT2, active compounds read low
[17] = S. cerevisiae deletion strains, locus YDL101C, strain DUN1, active compounds read low
[18] = S. cerevisiae deletion strains, locus YGR078C, strain PAC10, active compounds read low
[19] = S. cerevisiae deletion strains, locus YLR039C, strain RIC1, active compounds read low
[20] = S. cerevisiae deletion strains, locus YLR262C, strain YPT6, active compounds read low
[21] = S. cerevisiae deletion strains, locus YPL055C, strain LGE1, active compounds read low

Measured: normalized growth

NCC1OC(O[C@@H]2[C@H](O)C(OC3C(O)C(N)CC(N)C3OC3OC(CO)C(O)C(O)C3N)O[C@@H]2CO)C(N)C(O)C1O (stereo partly drawn)
inactive: [1] 1.07 | [2] 1 | [3] 1.02 | [4] 1.02 | [5] 1 | [6] 0.997 | [7] 1 | S. cerevisiae deletion strains, locus YNL128W, strain TEP1, active compounds read low 1.01 | [8] 1.03 | [9] 1.01 | [10] 1.01 | [11] 1.01 | [12] 0.993 | [13] 1.02 | [14] 1

CCc1cc2c(cc1C(=O)CC1(O)C(=O)Nc3ccc(Br)cc31)C(C)(C)CCC2(C)C (stereo not drawn)
inactive: [15] 1.01 | [16] 1.01 | S. cerevisiae deletion strains, locus YCL061C, strain MRC1, active compounds read low 1.02 | [17] 1.02 | S. cerevisiae deletion strains, locus YDL134C, strain PPH21, active compounds read low 1.01 | S. cerevisiae deletion strains, locus YDR150W, strain NUM1, active compounds read low 0.953 | S. cerevisiae deletion strains, locus YEL061C, strain CIN8, active compounds read low 0.978 | [18] 1.02 | S. cerevisiae deletion strains, locus YHR030C, strain SLT2, active compounds read low 1.02 | S. cerevisiae deletion strains, locus YHR087W, strain rtc3, active compounds read low 0.961 | S. cerevisiae deletion strains, locus YJR043C, strain POL32, active compounds read low 1.01 | [5] 0.979 | [19] 1.03 | S. cerevisiae deletion strains, locus YLR058C, strain SHM2 (second series), active compounds read low 1.01 | S. cerevisiae deletion strains, locus YLR085C, strain ARP6, active compounds read low 1.02 | [20] 1.01 | S. cerevisiae deletion strains, locus YML094W, strain GIM5, active compounds read low 0.997 | S. cerevisiae deletion strains, locus YMR219W, strain ESC1, active compounds read low 1 | [6] 1.06 | [7] 0.959 | [8] 1.01 | S. cerevisiae deletion strains, locus YNL298W, strain CLA4 (second series), active compounds read low 0.998 | [12] 1.01 | S. cerevisiae deletion strains, locus YNR030W, strain Alg12, active compounds read low 1.01 | [21] 0.921 | [14] 1.02 | S. cerevisiae deletion strains, locus YPR135W, strain CTF4, active compounds read low 1.06

CC(C)C(=O)c1c(C(C)C)nn2ccccc12
inactive: [15] 0.972 | [1] 1.06 | [2] 0.985 | [3] 0.995 | [4] 0.983 | [18] 0.984 | S. cerevisiae deletion strains, locus YGR229C, strain SMI1, active compounds read low 0.942 | [5] 0.991 | [9] 0.985 | [10] 0.985 | [11] 0.962 | [12] 0.985 | [13] 0.936 | [21] 0.967

CC1=CCC2C3(C)C1=CC(=O)OC3CC1C(C)(C)CC(O)C(O)C12C (stereo not drawn)
inactive: S. cerevisiae deletion strains, locus YBR021W, strain FUR4, active compounds read low 0.993 | [16] 1.02 | S. cerevisiae deletion strains, locus YCL029C, strain bik1, active compounds read low 1 | S. cerevisiae deletion strains, locus YDL035C, strain GPR1, active compounds read low 1.06 | S. cerevisiae deletion strains, locus YDL074C, strain BRE1, active compounds read low 1.07 | [17] 1.01 | S. cerevisiae deletion strains, locus YDL185W, strain tfp1, active compounds read low 0.996 | S. cerevisiae deletion strains, locus YDL192W, strain arf1, active compounds read low 1.01 | S. cerevisiae deletion strains, locus YDR101C, strain arx1, active compounds read low 1.02 | S. cerevisiae deletion strains, locus YDR162C, strain NBP2, active compounds read low 1.02 | S. cerevisiae deletion strains, locus YDR318W, strain mcm21, active compounds read low 0.981 | S. cerevisiae deletion strains, locus YDR388W, active compounds read low 0.994 | S. cerevisiae deletion strains, locus YDR502C, strain sam2, active compounds read low 0.998 | S. cerevisiae deletion strains, locus YER110C, active compounds read low 0.991 | S. cerevisiae deletion strains, locus YER155C, strain BEM2, active compounds read low 1 | S. cerevisiae deletion strains, locus YER167W, strain BCK2, active compounds read low 1.03 | S. cerevisiae deletion strains, locus YGL078C, strain dbp3, active compounds read low 1 | S. cerevisiae deletion strains, locus YGL086W, strain mad1, active compounds read low 0.995 | S. cerevisiae deletion strains, locus YGL248W, strain PDE1, active compounds read low 1.01 | S. cerevisiae deletion strains, locus YGR135W, strain pre9, active compounds read low 0.979 | S. cerevisiae deletion strains, locus YGR252W, strain gcn5, active compounds read low 0.96 | S. cerevisiae deletion strains, locus YHR079C, strain IRE1 (second series), active compounds read low 0.989 | S. cerevisiae deletion strains, locus YHR094C, strain hxt1, active compounds read low 0.99 | S. cerevisiae deletion strains, locus YHR129C, strain ARP1, active compounds read low 1.01 | S. cerevisiae deletion strains, locus YHR200W, strain rpn10, active compounds read low 0.983 | S. cerevisiae deletion strains, locus YIL066C, strain RNR3, active compounds read low 1.05 | S. cerevisiae deletion strains, locus YIL073C, strain SPO22, active compounds read low 1 | S. cerevisiae deletion strains, locus YIL125W, strain kgd1, active compounds read low 1.01 | S. cerevisiae deletion strains, locus YIR030C, strain dcg1, active compounds read low 0.986 | S. cerevisiae deletion strains, locus YJL095W, strain BCK1, active compounds read low 1.03 | S. cerevisiae deletion strains, locus YJL134W, strain LCB3, active compounds read low 1.01 | S. cerevisiae deletion strains, locus YJL168C, strain set2, active compounds read low 0.991 | S. cerevisiae deletion strains, locus YJL187C, strain SWE1 (second series), active compounds read low 1 | S. cerevisiae deletion strains, locus YKL009W, strain mrt4, active compounds read low 1.05 | S. cerevisiae deletion strains, locus YKL068W, active compounds read low 0.993 | S. cerevisiae deletion strains, locus YKL085W, strain MDH1 (second series), active compounds read low 0.991 | S. cerevisiae deletion strains, locus YKL085W, strain MDH1, active compounds read low 0.991 | S. cerevisiae deletion strains, locus YKL190W, strain CNB1, active compounds read low 1.01 | S. cerevisiae deletion strains, locus YKR001C, strain vps1, active compounds read low 1.02 | [19] 1.12 | S. cerevisiae deletion strains, locus YLR058C, strain SHM2, active compounds read low 1.04 | S. cerevisiae deletion strains, locus YLR102C, strain apc9, active compounds read low 0.991 | [20] 1.17 | S. cerevisiae deletion strains, locus YLR268W, strain sec22, active compounds read low 1.03 | S. cerevisiae deletion strains, locus YLR330W, strain CHS5, active compounds read low 1.01 | S. cerevisiae deletion strains, locus YLR371W, strain rom2, active compounds read low 1 | S. cerevisiae deletion strains, locus YLR418C, strain cdc73, active compounds read low 0.97 | S. cerevisiae deletion strains, locus YML016C, strain PPZ1, active compounds read low 1.01 | S. cerevisiae deletion strains, locus YML032C, strain rad52, active compounds read low 1 | S. cerevisiae deletion strains, locus YML124C, strain tub3, active compounds read low 0.993 | S. cerevisiae deletion strains, locus YMR078C, strain ctf18, active compounds read low 0.99 | S. cerevisiae deletion strains, locus YMR223W, strain ubp8, active compounds read low 0.989 | [6] 1.01 | [7] 1.09 | S. cerevisiae deletion strains, locus YNL067W, strain RPL9B, active compounds read low 0.997 | [8] 1.01 | S. cerevisiae deletion strains, locus YNL233W, strain BNI4, active compounds read low 0.999 | S. cerevisiae deletion strains, locus YNL250W, strain rad50, active compounds read low 0.962 | S. cerevisiae deletion strains, locus YNL271C, strain bni1, active compounds read low 1 | S. cerevisiae deletion strains, locus YNL298W, strain CLA4, active compounds read low 1.01 | S. cerevisiae deletion strains, locus YNL307C, strain MCK1, active compounds read low 0.999 | S. cerevisiae deletion strains, locus YNR052C, strain pop2, active compounds read low 0.998 | S. cerevisiae deletion strains, locus YOL012C, strain htz1 0.612 | S. cerevisiae deletion strains, locus YOL147C, strain pex11, active compounds read low 0.998 | S. cerevisiae deletion strains, locus YOR061W, strain CKA2, active compounds read low 1.06 | S. cerevisiae deletion strains, locus YOR069W, strain VPS5, active compounds read low 1.01 | S. cerevisiae deletion strains, locus YOR136W, strain idh2, active compounds read low 0.996 | S. cerevisiae deletion strains, locus YOR144C, strain elg1, active compounds read low 1 | S. cerevisiae deletion strains, locus YOR184W, strain ser1, active compounds read low 1.04 | S. cerevisiae deletion strains, locus YOR316C, strain cot1, active compounds read low 0.989 | [14] 1.01 | S. cerevisiae deletion strains, locus YPR119W, strain clb2, active compounds read low 0.987 | S. cerevisiae deletion strains, locus YPR141C, strain kar3, active compounds read low 1 | S. cerevisiae deletion strains, locus YPR163C, strain tif3, active compounds read low 1 | S. cerevisiae deletion strains, locus YPR167C, strain met16, active compounds read low 0.985 | S. cerevisiae deletion strains, strain wtn01, active compounds read low 1.01 | S. cerevisiae strains, strain wild type, active compounds read low 1.04
